High-throughput results from PubChem BioAssay.
Rows were chosen to be rich in hits. Some 19% of all compounds tested hit in one or more screens of this group.
HT1080-NT tox = qHTS for induction of synthetic lethality in tumor cells producing 2HG: qHTS for the HT-1080-NT fibrosarcoma cell line; HT-1080-NT fibrosarcoma viability, CellTiter-Glo ATP luminescence, 48 h; AID 686970, 2013; 1.6% of 360,000 active; Potency, µM (titrated, usually from 46.1 µM), inactives show top-dose activity, negative = less viability, hits mostly cytotoxic;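 further: NT is the 2HG producing partner of a matched IDH1 knockdown line; potency means the concentration at half of the fitted maximal effect; 0% = DMSO-treated cells and -100% = media-only wells without cells; nearly all actives have a fitted effect of over 55% in size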
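Luminescent CellTiter-Glo readout after 48 hours of compound exposure at 37 degrees C defined viability of HT-1080-NT cells. Activity was normalized to DMSO wells and cell-free media wells; concentration-response curves were fitted and assigned curve classes.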
TDP1 cell CPT = qHTS for Inhibitors of human tyrosyl-DNA phosphodiesterase 1 (TDP1): qHTS in cells in presence of CPT; 12% of 420,000 active; chicken DT40 Tdp1-/-;hTDP1 cells + 20 nM CPT, ATP luminescence, 48 h; Potency, µM (highest dose often 46.2 µM), inactives show top-dose activity change, negative = growth inhibition, usual class: inhibitors; further: potency means the concentration at half of the fitted maximal effect; nearly all actives have a fitted effect of over 55% in size
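Chicken DT40 Tdp1-/- cells stably complemented with human TDP1 were seeded at 400 cells/well in medium containing 20 nM camptothecin, exposed to pin-transferred compounds, and grown at 37 °C for at least 48 hr. Viability was read as ATP luminescence.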
IL-1B inflam inh = qHTS for Inhibitors of Inflammasome Signaling: IL-1-beta AlphaLISA Primary Screen; activity change, % at 57.5 µM; 4.7% of 360,000 active; THP-1 LPS/ATP IL-1B secretion, AlphaLISA, 16 h; active compounds read low; in the data active means activity change below about -50%; inconclusive means mostly about -30% to -49%
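Secreted IL-1B measured by AlphaLISA bead assay after 16 h compound exposure of THP-1 cells; compounds (final up to 57.5 uM) added 1 h before LPS (250 ng/mL) and ATP (1.25 mM) stimulation; lower signal means less secretion.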
HT1080 IDH1KD tx = qHTS for induction of synthetic lethality in tumor cells producing 2HG: qHTS for the HT-1080-IDH1KD cell line | AID 686971, 2013 | 2% of 360,000 active | Potency, µM (doses to about 46.1 µM), for inactives: at the highest dose activity, negative = toxicity, usual class: cytotoxic | HT-1080 IDH1 knockdown viability, ATP luminescence, 48 h;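 further: potency means the concentration at half of the fitted maximal effect; 0% = DMSO wells and -100% = cell-free medium wells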
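Cytotoxicity counter-line: IDH1KD HT-1080, 48 h, CellTiter-Glo. Curves classed by r2, magnitude and activity.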
TDP1 cell noCPT = qHTS for Inhibitors of human tyrosyl-DNA phosphodiesterase 1 (TDP1): qHTS in cells in absence of CPT. DT40 Tdp1-/- hTDP1 cells, no CPT, ATP luminescence, 48 h. Potency, µM (highest dose often 46.2 µM), for inactives: at the highest dose activity change, negative = growth inhibition, usual class: inhibitors. 15% of 420,000 active; further: potency means the concentration at half of the fitted maximal effect; nearly all actives have a fitted effect of over 55% in size
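Luminescent ATP content (CellTiter-Glo) served as the growth readout. Knockout chicken DT40 cells expressing human TDP1 were exposed to compounds without camptothecin for a minimum 48 hr at 37 °C.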
Starred values were filed as active, the others as inactive. Unless noted, the call rests on the fitted dose curve; in most records, active means well fitted curve in the direction sought with a large enough effect; inconclusive means small, poorly fitted or top-dose-only effect, or another doubt; inactive means no such curve, though single readings can be large; an effect the other way counts as inactive or inconclusive. Unless noted, on the % scale 0 is the no-effect control and ±100 the full control effect.

For CN1C(=O)C2(CCCCC2)C1c1ccccc1 (centres undefined) the results were HT1080-NT tox 16%, TDP1 cell CPT 2%, IL-1B inflam inh 28, HT1080 IDH1KD tx 12% and TDP1 cell noCPT -10%.
For CCn1c(=O)c2cc(C(=O)N3CCN(c4cccc(Cl)c4)CC3)sc2c2ccccc21 the results were TDP1 cell CPT 15µM* and TDP1 cell noCPT 23µM*.
For Cn1c(=O)n(C)c2cc(CNCc3ccc(F)cc3)ccc21 the results were TDP1 cell CPT inconclusive and TDP1 cell noCPT -24%.
`CCOc1ccccc1N(C)C(=O)c1cc2c(=O)n(CC)c3ccccc3c2s1` gave HT1080-NT tox -2%, TDP1 cell CPT 21µM*, IL-1B inflam inh -68*, HT1080 IDH1KD tx -2% and TDP1 cell noCPT 21µM*.
For Cc1ccc(C(=O)c2ccccc2C(=O)O)c(O)c1 the results were HT1080-NT tox 3%, TDP1 cell CPT -20%, IL-1B inflam inh 24, HT1080 IDH1KD tx 2% and TDP1 cell noCPT 0%.
Cn1cnc([N+](=O)[O-])c1Oc1cccc(O)c1 was read as HT1080-NT tox -7%, TDP1 cell CPT inconclusive, IL-1B inflam inh -105*, HT1080 IDH1KD tx -23% and TDP1 cell noCPT 23µM*.
For COCCNC(=O)/C(C#N)=C/C=C/c1ccccc1[N+](=O)[O-] the results were HT1080-NT tox inconclusive, TDP1 cell CPT 10µM*, IL-1B inflam inh -107*, HT1080 IDH1KD tx inconclusive and TDP1 cell noCPT 7.3µM*.
Cc1ccc(NC(=O)C2CC(=O)N(Cc3ccco3)C2)cc1 (centres undefined) was read as HT1080-NT tox -5%, TDP1 cell CPT 10%, IL-1B inflam inh -12, HT1080 IDH1KD tx -1% and TDP1 cell noCPT 4%.
`COc1ccc(C2=NOC(Cn3nc(-c4ccccc4)cc3C(=O)NCc3ccco3)C2)cc1` (centres undefined) gave HT1080-NT tox 17%, TDP1 cell CPT inconclusive, IL-1B inflam inh 22, HT1080 IDH1KD tx 6% and TDP1 cell noCPT 0%.
For Cc1sc2ncnc(N3CCC(C(=O)Nc4cc(S(C)(=O)=O)ccc4Cl)CC3)c2c1C the results were HT1080-NT tox -14%, TDP1 cell CPT 13µM*, IL-1B inflam inh inconclusive, HT1080 IDH1KD tx -11% and TDP1 cell noCPT 18µM*.
For CC(C)(C)NC(=O)C(=O)NNC(=O)c1ccc(C(C)(C)C)cc1 the results were HT1080-NT tox -15%, TDP1 cell CPT inconclusive, IL-1B inflam inh 14, HT1080 IDH1KD tx -18% and TDP1 cell noCPT inconclusive.
`CCOc1cc(/C=N/NC(=O)c2ccc(O)cc2)ccc1Oc1nc(Cl)ncc1F` gave HT1080-NT tox -2%, TDP1 cell CPT 21µM*, IL-1B inflam inh 0, HT1080 IDH1KD tx -1% and TDP1 cell noCPT inconclusive.
Screening Cc1ccc(C(C)C)c(OCC(=O)N2CCOCC2)c1 returned HT1080-NT tox -2%, TDP1 cell CPT -4%, IL-1B inflam inh 1, HT1080 IDH1KD tx -10% and TDP1 cell noCPT -14%.
COc1cc2c(cc1OC)C(c1ccc(F)cc1)N(c1cccc(C#N)c1)C(=O)C2 (centres undefined) was read as TDP1 cell CPT 15µM* and TDP1 cell noCPT inconclusive.
CC1=NCCN1S(=O)(=O)c1ccccc1[N+](=O)[O-] was read as HT1080-NT tox 12%, TDP1 cell CPT -20%, IL-1B inflam inh 4, HT1080 IDH1KD tx 4% and TDP1 cell noCPT 8%.
For CC1=C(C(=O)Nc2ccccc2C)C(c2ccncc2)n2nc(SCc3ccccc3Cl)nc2N1 (centres undefined) the results were TDP1 cell CPT -4% and TDP1 cell noCPT -8%.
